The full list was thinned out, with hits kept by preference.
LASV entry inh = inhibitors of Lassa virus binding or cell entry. Potency, µM (series often up to 37.9 µM), without a hit: at the highest dose activity change, negative = inhibition, most hits filed as inhibitors. actives 1.2% (n = 300,000). Lassa virus pseudotype entry inhibition, cell reporter. AID 540256; calls by dose curve; tested in HEK293 cells; note: potency is the fitted concentration of half-maximal effect; % is set by controls: 0 for no effect and ±100 for the full control effect; nearly all actives have a fitted effect of over 50% in size
Shiga inhibitor = Shiga toxin inhibition; actives 9.2% (n = 290,000); AID 2315; Vero cells, Shiga toxin protein synthesis inhibition reporter; inhibition, % at 38.7 µM; in the data active = inhibition mostly above about 28%, no sharp cut-off; inactive = mostly below about 43%; note: 0% is about no effect
Marburg entry inh = blocks Marburg virus binding to or entry into cells; Marburg virus pseudotyped entry inhibition, cell reporter; Potency, µM (highest dose often 37.8 µM), without a hit: at the highest dose activity change, negative = inhibition, usual class: inhibitors; actives 1.8% (n = 300,000); AID 540276; calls by dose curve; tested in HEK293 cells; note: potency is the fitted concentration of half-maximal effect; % is set by controls: 0 for no effect and ±100 for the full control effect
VACV Venus inh = inhibitors of vaccinia virus (Venus reporter); Potency, µM (doses to about 36.5 µM), for the others: at the highest dose activity change, negative = inhibition, actives largely listed as inhibitors; AID 720580; actives 0.46% (n = 330,000); Vaccinia virus Venus reporter expression, fluorescence; calls by dose curve; tested in A549 cells; note: potency is the fitted concentration of half-maximal effect; % is set by controls: 0 for no effect and ±100 for the full control effect; nearly all actives have a fitted effect of over 30% in size
Cycloheximide cs = affects cycloheximide protein synthesis inhibition readout, counter-screen; cell reporter, cycloheximide protein synthesis inhibition counterscreen; max response, %; actives 12% (n = 300,000); AID 2314; in the data active = max response mostly above about 13%, no sharp cut-off; inactive = mostly below about 14%; note: read at 38.3 µM for the half of the compounds with a filed dose; 0% is about no effect
Vaccinia mCherry = vaccinia inhibition (mCherry reporter). Vaccinia virus mCherry reporter infection, fluorescence. Potency, µM (highest dose often 36.5 µM), without a hit: top-dose activity change, negative = inhibition, hits mostly inhibitors. actives 0.63% (n = 310,000). AID 720579; calls by dose curve; tested in A549 cells; note: potency is the fitted concentration of half-maximal effect; % is set by controls: 0 for no effect and ±100 for the full control effect; nearly all actives have a fitted effect of over 35% in size
* hit, by the source's call; [ ] = dose if it differs, or a comment.

Results for O=C(CCc1nnc2n(Cc3ccccc3Cl)c(=O)c3ccccc3n12)Nc1ccc(F)cc1 ?
Marburg entry inh: inconclusive; VACV Venus inh: 10µM*; Vaccinia mCherry: 10µM*

Results for NCCc1ccc(O)c(O)c1 ?
LASV entry inh: -33.9%; Shiga inhibitor: 9.1; Marburg entry inh: inconclusive; VACV Venus inh: -14.4%; Cycloheximide cs: -1.4; Vaccinia mCherry: -7.4%

What do the screens show for `O=C(COc1cccc2cccnc12)Nc1ccccc1`?
LASV entry inh: 1.0%; Shiga inhibitor: 56.0; Marburg entry inh: inconclusive; VACV Venus inh: 4.0%; Cycloheximide cs: 34.3*; Vaccinia mCherry: inactive

What do the screens show for `COc1ccc(N=Cc2c(O)[nH]c3ccccc23)cc1`?
LASV entry inh: inconclusive; Shiga inhibitor: 39.8*; Marburg entry inh: inconclusive; Cycloheximide cs: 37.0*

What do the screens show for `CCc1ccc(Nc2n[n+](-c3ccccc3)c(-c3ccc(C(=O)O)cc3)s2)cc1`?
Shiga inhibitor: 16.6; VACV Venus inh: 3.7%; Cycloheximide cs: -1.4; Vaccinia mCherry: -6.4%

What do the screens show for `O=S1(=O)CCO[C@H]2CCCC[C@@H]2N1Cc1ccccc1Br`?
VACV Venus inh: -16.2%; Vaccinia mCherry: -19.6%

Results for CN(C)c1ccc(C(CNS(=O)(=O)c2ccc(F)cc2F)N2CCOCC2)cc1 (stereo not drawn) ?
LASV entry inh: 10.5%[46.1 µM]; VACV Venus inh: -5.0%; Vaccinia mCherry: -6.1%

Results for CC(C)(C)c1ccc(OCc2ccc(C(=O)N/N=C/c3ccc([N+](=O)[O-])cc3)o2)cc1 ?
LASV entry inh: inconclusive; Shiga inhibitor: 58.1*; Marburg entry inh: inconclusive; VACV Venus inh: -14.7%; Cycloheximide cs: 23.7; Vaccinia mCherry: -14.9%

How did Cc1cc(C)c(S(=O)(=O)Nc2ccccc2C(=O)OCC(=O)NCc2ccccc2)c(C)c1 do in these assays?
LASV entry inh: 10µM*; Shiga inhibitor: -6.8; Marburg entry inh: inconclusive; VACV Venus inh: -11.9%; Cycloheximide cs: -3.7; Vaccinia mCherry: -4.9%

How did CC(C)(Oc1ccc(Cl)cc1)C(=O)NNC(=O)c1ccc(Br)o1 do in these assays?
LASV entry inh: 12.0%[46.1 µM]; Shiga inhibitor: 2.1; Marburg entry inh: -1.8%[46.1 µM]; VACV Venus inh: -3.7%; Cycloheximide cs: 15.0*; Vaccinia mCherry: inactive

Results for COc1cc(SC)ccc1C(=O)NCCOc1ccc(F)cc1 ?
LASV entry inh: inconclusive; Shiga inhibitor: 74.1*; Marburg entry inh: -5.9%; VACV Venus inh: -12.2%; Cycloheximide cs: 44.8*; Vaccinia mCherry: -2.5%

What do the screens show for `CCCCOc1ccc(C(=O)NCc2nnnn2-c2ccc(C)c(C)c2)cc1`?
LASV entry inh: -24.6%[46.1 µM]; VACV Venus inh: -12.4%; Vaccinia mCherry: -9.0%

Results for O=C(Cn1nnc(-c2cccs2)n1)N1CCOCC1 ?
LASV entry inh: inconclusive; Shiga inhibitor: 15.9; Marburg entry inh: inconclusive; VACV Venus inh: -13.1%; Cycloheximide cs: 16.5; Vaccinia mCherry: -8.3%

Results for COc1ccc(C(=O)Sc2ccc(C)cc2)cc1OC ?
LASV entry inh: -1.8%; Shiga inhibitor: 77.4*; Marburg entry inh: 7.2%; VACV Venus inh: -19.8%; Cycloheximide cs: 34.1*; Vaccinia mCherry: -25.0%

What do the screens show for `O=C(Nc1nn[nH]n1)c1cccc(Oc2ccccc2)c1`?
LASV entry inh: 3.5%; Shiga inhibitor: -9.7; Marburg entry inh: 6.1%; VACV Venus inh: -0.7%; Cycloheximide cs: -1.7

Results for CCN=C1S/C(=C\c2ccc(OC)c(OCC)c2)C(=O)N1CC ?
LASV entry inh: 11.6%; Shiga inhibitor: -15.8; Marburg entry inh: 0.3%; Cycloheximide cs: -2.4

How did O=[N+]([O-])c1nn(-c2ccc(Cl)cc2)n(O)c1=NCc1cccnc1 do in these assays?
LASV entry inh: 1.2%; Shiga inhibitor: 39.5; Marburg entry inh: -4.8%; VACV Venus inh: -14.4%; Cycloheximide cs: 22.5*; Vaccinia mCherry: inactive

Results for N/C(Cc1ccccc1)=N\OC(=O)c1cccc2ccccc12 ?
LASV entry inh: inconclusive; Shiga inhibitor: 63.9*; Marburg entry inh: inconclusive; VACV Venus inh: -6.3%; Cycloheximide cs: 28.7*; Vaccinia mCherry: inconclusive

Results for CCCN(C(=O)Cc1csc(-c2ccccc2)n1)C1CCS(=O)(=O)C1 (stereo not drawn) ?
LASV entry inh: -0.2%; Marburg entry inh: 2.9%; VACV Venus inh: -4.8%; Vaccinia mCherry: inactive

How did Cc1ccc(-c2noc(CNc3ccccc3)n2)cc1 do in these assays?
LASV entry inh: 11.2%; Shiga inhibitor: 64.2*; Marburg entry inh: inconclusive; Cycloheximide cs: 37.0*

Results for COc1ccc(N2C(=O)N3[C@H](c4ccc(Cl)cc4)[C@@H]4C(=O)N(C5CCCCC5)C(=O)[C@@H]4[C@]3(Cc3ccc(Cl)cc3)C2=O)cc1 ?
Shiga inhibitor: 64.3*; VACV Venus inh: -17.8%; Cycloheximide cs: 12.4*; Vaccinia mCherry: -2.8%

Results for COc1ccccc1C(=O)COC(=O)COc1cccc2c1OC(C)(C)C2 ?
LASV entry inh: -11.9%; Shiga inhibitor: 84.8*; Marburg entry inh: 3.8%; VACV Venus inh: -8.8%; Cycloheximide cs: 52.2*; Vaccinia mCherry: -5.4%

How did O=C(Nc1ccc(S(=O)(=O)Nc2ccccc2)cc1)C1COc2ccccc2O1 (stereo not drawn) do in these assays?
LASV entry inh: -26.1%; Shiga inhibitor: 11.6; Marburg entry inh: -19.5%; VACV Venus inh: -21.2%; Cycloheximide cs: 1.9; Vaccinia mCherry: -8.2%

What do the screens show for `Cc1ccc(C)c(NC(=S)NNC(=O)c2csc3c2CCCC3)c1`?
LASV entry inh: -2.0%; Shiga inhibitor: -17.6; Marburg entry inh: -18.5%; Cycloheximide cs: -0.4

How did CCc1c(C)[nH]n(-c2nc(-c3cccc([N+](=O)[O-])c3)cs2)c1=O do in these assays?
LASV entry inh: 2.8%; Shiga inhibitor: 22.7*; Marburg entry inh: 6.5%; VACV Venus inh: 4.8%; Cycloheximide cs: 21.8*; Vaccinia mCherry: inactive

How did O=C(Nc1cc(-c2ccccc2)[nH]n1)c1ccccc1F do in these assays?
LASV entry inh: inconclusive; Shiga inhibitor: 104.6*; Marburg entry inh: inconclusive; VACV Venus inh: -29.5%; Cycloheximide cs: 41.6*; Vaccinia mCherry: -6.7%

How did O=C(Nc1ccc(CN2CCCCC2)cc1)c1c(F)c(F)c(F)c(F)c1F do in these assays?
LASV entry inh: 20.3%[46.1 µM]; Shiga inhibitor: -4.2; Marburg entry inh: inconclusive; VACV Venus inh: -22.3%; Cycloheximide cs: -0.3; Vaccinia mCherry: -19.5%

How did Cc1nc(NC(=O)c2ccccc2)sc1-c1csc(Nc2ccc(Cl)cc2)n1 do in these assays?
Shiga inhibitor: 28.3; Cycloheximide cs: 10.0

Results for CCC1CC2C(=O)C(c3nc(C)cs3)=COC2CC1O (stereo not drawn) ?
Marburg entry inh: 0.1%[46.1 µM]

Results for Fc1ccc(/C=N/N2CCOCC2)c(F)c1 ?
Shiga inhibitor: 38.3; VACV Venus inh: -10.2%; Cycloheximide cs: 21.5*; Vaccinia mCherry: -7.6%

How did COc1cc(C=NNc2nc3c([nH]2)c(=O)n(C)c(=O)n3C)ccc1O do in these assays?
LASV entry inh: 9.8%[46.1 µM]; Marburg entry inh: -5.2%[46.1 µM]; VACV Venus inh: -1.1%; Vaccinia mCherry: inactive

How did COc1cc2c(cc1NC(=O)/C=C/c1cc(OC)c(OC)c(OC)c1)oc1ccccc12 do in these assays?
LASV entry inh: inconclusive; Shiga inhibitor: -11.2; Marburg entry inh: 8.91µM*; VACV Venus inh: -27.2%; Cycloheximide cs: -4.7; Vaccinia mCherry: -24.2%

Results for Cc1sc(NC(=O)CCC(=O)O)c(C#N)c1C ?
LASV entry inh: 3.1%; Shiga inhibitor: 5.9; Marburg entry inh: 8.4%; Cycloheximide cs: -8.7

How did CCOc1ccc(N(CC)C(=O)CSc2n[nH]c(-c3ccccc3)n2)cc1 do in these assays?
LASV entry inh: inconclusive; VACV Venus inh: -23.9%; Vaccinia mCherry: inactive

Bioassay records from PubChem BioAssay.
